Compounds with a hit are over-represented: about 12% of the library has one in this group of screens.
Sm TGR inh = qHTS Assay for the Inhibitors of Schistosoma Mansoni Peroxiredoxins. purified TGR, DTNB reduction, TNB absorbance 405 nm. Potency, µM (highest dose often 114 µM), for the others: at the top dose activity change, negative = inhibition, usual class: inhibitors. hit rate 3% among 360,000; also: % is scaled to controls: 0 for no effect and ±100 for the full control effect; nearly all actives have a fitted effect of over 60% in size
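Kinetic colorimetric format: TGR-catalysed, NADPH-driven DTNB reduction monitored via TNB absorbance. Enzyme dispensed at 20 nM; compound exposure 15 min at room temperature before reaction start.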
AmpC no deterg = qHTS Inhibitors of AmpC Beta-Lactamase (assay without detergent) | P00811 | AmpC nitrocefin hydrolysis, absorbance 480 nm, 0.0001% Triton | Potency, µM (top dose mostly 57.1 µM), for the others: at the highest dose activity change, negative = inhibition, usual class: inhibitors | hit rate 0.52% among 330,000 | AID 485341, 2010;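 also: plate controls were no compound for no effect and no enzyme for full effect; nearly all actives have a fitted effect of over 20% in size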
Target sequence (P00811 whole entry, looked up): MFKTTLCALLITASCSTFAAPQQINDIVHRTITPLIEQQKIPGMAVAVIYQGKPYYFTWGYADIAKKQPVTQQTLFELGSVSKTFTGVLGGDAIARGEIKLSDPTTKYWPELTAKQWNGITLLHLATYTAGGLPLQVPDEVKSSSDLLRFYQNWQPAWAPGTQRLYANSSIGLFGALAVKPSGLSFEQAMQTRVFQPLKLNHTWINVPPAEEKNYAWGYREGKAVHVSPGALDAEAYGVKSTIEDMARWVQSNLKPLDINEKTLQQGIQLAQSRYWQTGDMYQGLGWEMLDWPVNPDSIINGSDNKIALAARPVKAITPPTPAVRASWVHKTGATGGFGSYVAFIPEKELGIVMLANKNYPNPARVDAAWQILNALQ
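AmpC (5.3 nM in the dispensed reagent) in 20 mM phosphate pH 7.0 with 0.01% (detergent screen) or 0.0001% Triton X-100 was preincubated with compounds for 15 min at room temperature. Nitrocefin was then added from an 800 uM solution, and hydrolysis was followed at 480 nm.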
Pf growth 96h = Primary qHTS for delayed death inhibitors of the malarial parasite plastid, 96 hour incubation | Potency, µM (series often up to 28.7 µM), without a hit: at the top dose activity change, negative = inhibition, actives largely listed as inhibitors | hit rate 6.9% among 320,000 | P. falciparum luciferase reporter growth, 96 h | AID 504834, 2011; also: % is scaled to controls: 0 for no effect and ±100 for the full control effect
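Infected RBCs, 2% Hct / 0.05% parasitemia final; luciferase-reporter P. falciparum; cpd 96 h, 37 C, 5% CO2; luciferase detection reagent; luminescence.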
AmpC inh detg = qHTS Inhibitors of AmpC Beta-Lactamase (assay with detergent). AID 485294, 2010. P00811. Potency, µM (doses to about 114 µM), for inactives: at the highest dose activity change, negative = inhibition, hits mostly inhibitors. AmpC hydrolysis of nitrocefin, absorbance 480 nm, 0.01% Triton. hit rate 0.041% among 370,000;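 also: 0% = no-compound wells and -100% = no-enzyme wells; nearly all actives have a fitted effect of over 25% in size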
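20 mM phosphate pH 7.0 + 0.01% (detergent screen) or 0.0001% Triton X-100; 5.3 nM AmpC reagent; cpd preinc 15 min RT; nitrocefin (800 uM stock) to start; A480 q20 s × 4 min; Activity was normalised to no-enzyme and no-compound control wells.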
Pf growth 48h = Primary qHTS for delayed death inhibitors of the malarial parasite plastid, 48 hour incubation | Potency, µM (top dose mostly 28.7 µM), for inactives: top-dose activity change, negative = inhibition, actives largely listed as inhibitors | hit rate 5.9% among 310,000 | P. falciparum luciferase growth in erythrocytes, 48 h; also: % is scaled to controls: 0 for no effect and ±100 for the full control effect
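Erythrocytes infected with P. falciparum carrying an integrated firefly luciferase reporter (2% hematocrit, 0.1% parasitemia final) were exposed to compounds in RPMI 1640 with 0.5% Albumax at 37 C, 5% CO2. Growth inhibition was scored as reduced luminescence.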
SARS PLpro yeast = qHTS of Yeast-based Assay for SARS-CoV PLP; S. cerevisiae expressing SARS-CoV PLpro, growth rescue; Potency, µM (doses to about 32.9 µM), for the others: at the top dose activity, positive = growth rescue, usual class: activators; hit rate 0.19% among 330,000; calls by dose curve; also: 0% is about no effect; nearly all actives have a fitted effect of over 55% in size
The depositor's hits bear a star; ? = inconclusive; / = no result given; [ ] = another dose, or the depositor's remark. Unless noted, calls follow the shape of the dose curve; as a rule, active = well fitted curve in the direction sought with a large enough effect; inconclusive = small, poorly fitted or top-dose-only effect, or another doubt; inactive = no such curve, though single readings can be large; an effect the other way counts as inactive or inconclusive. Potency is read from the fitted curve at half-maximal effect.

SMILES | Sm TGR inh | AmpC no deterg | Pf growth 96h | AmpC inh detg | Pf growth 48h | SARS PLpro yeast
O=C(C1CCN(S(=O)(=O)c2cccs2)CC1)N1CCN(c2ccccc2O)CC1 | -6.7% | 33.1% | 7.38µM* | 0.9% | ? | -1.9%
CS(=O)(=O)Oc1ccc(Br)cc1/C=C1/N=C(c2ccco2)OC1=O | -11.5% | -18.1% | 10.4µM* | 1.2% | -8.0% | 3.2%
CN(c1nc2ccccc2[nH]c1=O)C1CCCCC1 | -1.5% | -30.2% | ? | -4.2% | ? | -1.2%
O=C(CSc1ccccn1)Nc1nc2ccccc2s1 | -8.4% | -14.4% | 2.94µM* | -20.9% | 44.8% | 7.6%
CSc1ccc(C2C(C#N)=C(N)Oc3c2ccc(=O)c2c(C)oc(C)c32)cc1 (configuration not stated) | 28.2µM* | -29.5% | -11.3% | 2.4% | ? | 2.1%
CN(C)S(=O)(=O)c1cccc(C(=O)N2CCc3ccccc32)c1 | -5.5% | -20.3% | / | -12.4% | 2.6% | 11.9%
O=S(=O)(Cc1cc(NCc2ccccc2)nc(-c2ccccn2)n1)c1ccccc1 | 30.0% | -18.0% | 8.28µM* | 10.1% | ? | 5.5%
COc1ccc(NC(=O)CCCn2c(=O)c3sccc3n(Cc3ccc(C)cc3)c2=O)cc1 | 0.8% | -32.7% | 2.9% | -12.2% | -11.0% | 22.8%
CCOC(=O)C1=C(CNCCc2ccc(Cl)cc2)NC(=O)NC1c1cccc([N+](=O)[O-])c1 (configuration not stated) | -0.9% | -8.0% | 17.1% | -1.6% | ? | -1.0%
O=C(CCSCc1cnn(-c2ccccc2)c1-n1cccc1)NCc1ccccc1F | -10.7% | / | / | 15.2% | / | /
Cc1ccc(OCC(=O)Nc2ccc3nc(SCC(=O)N4CCOCC4)sc3c2)cc1C | -1.9% | / | / | 11.6% | / | /
CC(C)C[C@H](NC(=O)c1nc[nH]c1C(=O)N[C@@H](CCCCNC(=O)OC(C)(C)C)C(=O)OC(C)(C)C)C(=O)OCc1ccccc1 | 22.7% | -1.2% | 3.29µM* | 0.8% | ? | 5.4%
Cc1ccc(S(=O)(=O)Cn2nnnc2C(c2ccccc2)N2CCN(c3ccccc3)CC2)cc1 (configuration not stated) | -34.8% | -27.1% | ? | -4.9% | 13.1µM* | -3.5%
Cc1cc(C)cc(N(C(=O)Cn2nnc3ccccc32)C(C(=O)NCc2ccco2)c2ccncc2)c1 (configuration not stated) | 35.5µM* | 28.4% | 17.8% | 18.8% | -21.2% | -1.0%
CCOc1ccc(C2=CC(c3cc(Br)ccc3F)n3ncnc3N2)cc1Cl (configuration not stated) | -8.0% | / | / | 2.9% | / | /
Cn1c(=O)n(C/C=C/c2ccccc2)c(=O)c2c1nc1n2CCCN1Cc1ccccc1 | -6.4% | 0.0% | 14.7µM* | ? | 13.1µM* | 1.4%
CCC(=O)c1ccc(OCC(=O)Nc2ccc(N3CCOCC3)cc2N2CCOCC2)cc1 | -19.7% | -1.3% | 2.94µM* | -2.1% | ? | -0.9%
O=C(NNC1=Nc2ccccc2SC1)c1cccc([N+](=O)[O-])c1 | 6.6% | -32.3% | 10.4µM* | 4.3% | ? | -0.7%
CSc1cccc(-n2ccc(=O)c(C)c2C)c1 | 14.6% | -0.3% | 7.7% | -1.1% | -9.1% | -0.8%
Cc1ccc(OCCNC(=O)/C=C/c2ccccc2)cc1C | 1.1% | -21.1% | 14.6% | 1.3% | -11.6% | -0.8%
Cc1ccccc1Nc1nc(N)nc(COC(=O)c2cccn2C)n1 | 0.0%[11.4 µM] | -7.8% | 59.5% | -19.1% | / | -3.2%
CC(=O)NC(=S)Nc1cccc([N+](=O)[O-])c1 | -17.2% | -1.6%[2.29 µM] | 15.3% | -4.1% | 7.4% | -1.9%
